# Compound activity: PubChem, National Center for Advancing Translational Sciences (NCATS)
# Only some compounds are listed: those with a hit (about 3.5% of all), similar ones and a draw of the others.
# TRb-SRC2 inh: TRbeta-SRC2 interaction inhibition. P10828. TRbeta-SRC2 peptide binding, fluorescence polarization; receptor liganded with 1 µM T3. Potency, µM (highest dose often 106 µM), without a hit: top-dose activity change, negative = inhibition, usual class: inhibitors. 280,000 compounds, 0.065% hits. AID 1469;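 further: plate controls were bound peptide for no effect and peptide without receptor for full effect; nearly all actives have a fitted effect of over 50% in size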
#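 Decrease in fluorescence polarization of 20 nM Texas Red SRC2 coactivator peptide flagged inhibition of its binding to 0.6 uM TRb LBD; 1 uM T3 included, incubation 5 hr, ex 555/em 632 nm.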
# Tau fluor counter: counter-screen for tau fibril formation inhibitors; 280,000 compounds, 0.93% hits; AID 1463; tau K18 P301L Alexa594 fluorescence, heparin fibrillization; Potency, µM (highest dose often 57.7 µM), for inactives: at the top dose activity change, negative = decrease; further: nearly all actives have a fitted effect of over 55% in size
#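 Human K18 P301L tau (15 uM unlabeled plus 0.24 uM Alexa 594-labeled, final) in 100 mM sodium acetate pH 7 was mixed with compound and 20 uM heparin and incubated 6 hr at 37 C.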
# Tau fibril FP: blocks human tau fibril formation measured by polarization; P10636; K18 P301L tau heparin fibrillization, Alexa594 FP, 6 h; Potency, µM (series often up to 57.7 µM), for inactives: at the highest dose activity, negative = inhibition, hits mostly inhibitors; 280,000 compounds, 0.39% hits; AID 1468; further: nearly all actives have a fitted effect of over 55% in size
# Target sequence (P10636 561-689 P618L limits assumed): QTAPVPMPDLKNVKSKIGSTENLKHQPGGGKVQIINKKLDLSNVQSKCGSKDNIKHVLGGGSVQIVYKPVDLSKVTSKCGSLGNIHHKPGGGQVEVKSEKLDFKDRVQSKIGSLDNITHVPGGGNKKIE
#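 Human tau K18 […] P301L fragment, 15 uM unlabeled plus 0.24 uM Alexa 594-labeled tau (final), with compound and 20 uM heparin in 100 mM sodium acetate pH 7; 6 hr at 37 C, then Alexa 594 FP read.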
# KDM4E inh: JMJD2E (human) inhibition. B2RXH2. JMJD2E catalytic domain, FDH-coupled NADH fluorescence (FDH is formaldehyde dehydrogenase). Potency, µM (top dose mostly 57.1 µM), for inactives: at the top dose activity change, negative = inhibition, actives largely listed as inhibitors. 230,000 compounds, 1.6% hits. AID 2147; active means well fitted inhibition curve with a large enough effect, not every such curve was filed as active; inconclusive means small, poorly fitted or top-dose-only effect, or another doubt; inactive means no such curve, though single readings can be large or run the other way;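 further: 0% = wells with enzyme and -100% = buffer wells without enzyme; nearly all actives have a fitted effect of over 50% in size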
# Target sequence (B2RXH2 1-337 limits assumed): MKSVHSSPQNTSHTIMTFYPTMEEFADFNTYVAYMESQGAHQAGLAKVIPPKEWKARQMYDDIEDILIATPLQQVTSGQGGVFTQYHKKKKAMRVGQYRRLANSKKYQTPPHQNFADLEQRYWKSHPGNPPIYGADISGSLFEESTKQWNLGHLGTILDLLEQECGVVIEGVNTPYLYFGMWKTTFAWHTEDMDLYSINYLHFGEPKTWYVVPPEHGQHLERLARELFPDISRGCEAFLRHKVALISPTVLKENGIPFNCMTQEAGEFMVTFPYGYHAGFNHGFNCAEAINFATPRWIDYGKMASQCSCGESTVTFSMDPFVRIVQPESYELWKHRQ
# TexasRed fluor: Texas Red fluorescence interference in TRb-SRC2 counter-screen; TRb/SRC2 Texas Red total fluorescence interference; Potency, µM (titrated, usually from 106 µM), for the others: top-dose fluorescence change, negative = quenching; 280,000 compounds, 0.29% hits; active means well fitted curve in either direction with a large enough effect; inconclusive means small, poorly fitted or top-dose-only effect
#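 Human TRb ligand-binding domain at 0.6 uM with 20 nM Texas Red SRC2 peptide in Tris buffer containing 1 uM T3 and 5% DMSO, incubated with compound 5 h at ambient temperature. Total fluorescence (555/632 nm) calculated as parallel + 2 × perpendicular.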
# Tau fibril ThT: tau fibrillization inhibition (ThT binding). Potency, µM (top dose mostly 57.4 µM), inactives show top-dose activity, negative = inhibition, hits mostly inhibitors. AID 1460. 270,000 compounds, 2.1% hits. recombinant tau K18 P301L (four-repeat tau fragment), heparin-induced fibrillization, ThT fluorescence. P10636; further: nearly all actives have a fitted effect of over 55% in size
#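 Heparin-induced fibrillization of the P301L-mutant K18 repeat-domain fragment of human tau was followed by ThT binding in quantitative high-throughput format.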
# An asterisk follows results filed as active; ? = inconclusive; · = no result shown; ! = repeats disagree; [ ] = another dose, or the depositor's remark. Unless noted, the call rests on the fitted dose curve; in most records, active means well fitted curve in the direction sought with a large enough effect; inconclusive means small, poorly fitted or top-dose-only effect, or another doubt; inactive means no such curve, though single readings can be large; an effect the other way counts as inactive or inconclusive. Unless noted, on the % scale 0 is the no-effect control and ±100 the full control effect; potency means the concentration at half of the fitted maximal effect.
SMILES,TRb-SRC2 inh,Tau fluor counter,Tau fibril FP,KDM4E inh,TexasRed fluor,Tau fibril ThT
O=C(N/N=C\c1ccc(-c2ccc([N+](=O)[O-])cc2)o1)c1ccc2c(c1)OCO2,-15%,?,7%,-3%,3%,0.89µM*
COc1cc(-c2nc3nc[nH]n3c2Nc2ccc(C(C)C)cc2)ccc1O,5%,?,?,·,4%,25µM*
CC(=O)Nc1ccc(/C=N/Nc2nc3ccccc3[nH]2)cc1,-20%,1%,12%,-7%,-2%,?
N#C/C(=C\c1ccccc1)C(=O)Nc1sc2c(c1C(N)=O)CCC2,-5%,-7%,8%,·,0%,1.4µM*
CCN(CC)S(=O)(=O)c1ccc2[nH]cc(C(=O)NCCC3=CCCCC3)c(=O)c2c1,10%,?,11µM*,-26%,1%,7%
COc1ccccc1NS(=O)(=O)c1cc(NC(=O)Nc2cccc(C)c2)ccc1N1CCCCC1,-1%,?,28µM*,-8%,0%,?
CCOc1cc(N2CCOCC2)c(OCC)cc1NC(=O)CN1C(=O)C2C3C=CC(C3)C2C1=O (stereo unspecified),9%,-6%,4%,0%,1%,-4%
COc1ccccc1Nc1nc(-c2sc(NC(=O)C(C)(C)C)nc2C)cs1,15%,?,12%,0%,13%,?
Cc1cnc(N)c2c(=O)oc3ccccc3c12,4%,-5%,-4%,?,-3%,-11%
Brc1ccc(-c2cn3nc4c(nc3n2)CCCC4)cc1,-19%,?,?,?,-2%,18µM*
COc1cc(/C=N/NC(=S)NCCN2CCOCC2)ccc1O,0%,-3%,6%,?,-19%,-3%
O=c1cc(O)c2sc(Nc3ccc(F)c(Cl)c3)nc2[nH]1,6%,?,?,?,-1%,28µM*
O=C(NC(=S)NNC(=O)c1ccccc1O)c1ccco1,-4%,-15%,5%,7.1µM*,-2%,?
CCCc1cc(=O)oc2cc(C)c3c(C)coc3c12,1%,-2%,3%,?,-3%,-2%
CN(C)c1ccc(N=Cc2nc(-c3ccccc3)oc2O)cc1,-3%,?,-9%,-2%,-4%,2.2µM*
O=S(=O)(Nc1nc2ccccc2nc1-[n+]1cccc(N=C([O-])c2ccc(Cl)cc2)c1)c1ccccc1,-7%,?,-6%,-11%,-5%,16µM*
COc1cc(/C=C(\C#N)c2nc3ccccc3[nH]2)cc(Cl)c1OCc1ccccc1Cl,-10%,?,?,·,2%,-2%
COC(=O)c1ccc(NC(=O)Nc2ccc(OC)c(OC)c2)cc1,2%,?,16%,5%,-2%,?
CCN(CC)C(C)CN1c2ccccc2Sc2ccccc21 (stereo unspecified),-2%,20µM*[quencher],11%,?,-1%,?
CC(C)Cc1ccc(C#N)c(SCC(N)=O)n1,2%,2%,5%,-7%,1%,-4%
Oc1cc2c(cc1O)[C@H]1c3ccc(O)c(O)c3OC[C@@]1(O)C2,1%,?,?,3.5µM*,-2%,18µM*
CSCC[C@H](Nc1ncnc2sc(C)c(C)c12)C(=O)O,-19%,-11%,-2%,3%,3%,-6%
CCOc1ccc(C(=O)Nc2ccccc2OC(F)F)cc1,1%,0%,1%,0%,-2%,-11%
O=C(Cn1cnc2c(nc3n2CCCCC3)c1=O)Nc1ccc(F)c(Cl)c1,-7%,0%,-4%,·,18µM*[quencher],1%
CC(=O)c1c(C)[nH]c(C(=O)Nc2ccc(C)c(S(=O)(=O)Nc3ccc(C)cc3C)c2)c1C,-4%,22µM*[quencher],?,-11%,-2%,-12%
SMILES,TRb-SRC2 inh,Tau fluor counter,Tau fibril FP,KDM4E inh,TexasRed fluor,Tau fibril ThT
CC(=O)N[C@H](CS)C(=O)O,3%,-12%,?,?,-2%,?
N#CC1=C(N)NC(SCc2ccc(Cl)cc2)=C(C#N)C12CCCCC2,-3%,8.9µM*[quencher],6%,-4%,-2%,?
Cn1c(=O)c2c(nc(N3CCCCC3)n2CCCNC2=NCCCC2)n(C)c1=O,3%,1%,-4%,8%,-1%,-8%
O=C(COc1ccc([N+](=O)[O-])cc1)N/N=C/c1cc([N+](=O)[O-])ccc1N1CCOCC1,-5%,-26%,-3%,1%,-3%,4µM*
COc1ccc(NC(=O)Nc2cc3oc4ccccc4c3cc2OC)cc1,-3%,8.9µM*[quencher],?,?,-2%,?
COc1c(C)cc(S(=O)(=O)NCCc2c(C)[nH]c3ccccc23)c(C)c1C,-1%,16µM*[quencher],?,·,3%,?
CNC(=S)N(CCc1c(C)[nH]c2ccc(C)cc12)Cc1ccc(OC)c(OC)c1,7%,?,21%,-26%,-7%,?
O=C(NCC1CCCO1)C1CC(=O)N(c2ccc(F)c(Cl)c2)C1 (stereo unspecified),7%,1%,-2%,-2%,-2%,-2%
CCc1cc(=O)oc2cc(OCc3nn[nH]n3)ccc12,2%,-3%,8%,20µM*,0%,-3%
CN1C/C(=C/c2cccnc2)C(=O)/C(=C/c2cccnc2)C1,2%,-6%,?,-23%,2%,?
CCCC(=O)Nn1cnc2c(c1=O)C1(CCCCC1)Cc1ccccc1-2,-2%,-10%,10%,-9%,-5%,1%
CCCN(CCC)CCNC(=O)c1nn(C)c2c1CS(=O)(=O)c1ccccc1-2,1%,-3%,3%,·,8%,-5%
CC1=NN(c2ccc(C)c(C)c2)C(=O)/C1=C/c1ccc2c(c1)n(C)c(=O)n2C,-28%,-5%,12%,?,-1%,-18%
COc1cc(/C=N/NC(=O)Cc2c[nH]c3ccccc23)cc(OC)c1OC,3%,-14%,9%,-30%,0%,-15%
O=C(O)CCCN1C(=O)/C(=C\c2ccc(-c3nc4ccccc4s3)o2)SC1=S,-3%,?,?,?,-1%,2.5µM*
O=c1c2ccccc2sn1-c1cc(S(=O)(=O)N2CCOCC2)ccc1N1CCCC1,10%,-27%,32µM*,14µM*,1%,25µM*
O=C(NC1CCCCC1)C1CC(=O)N(c2cccc([N+](=O)[O-])c2)C1 (stereo unspecified),10%,-10%,-2%,2%,0%,-9%
COc1ccc(CCNC(=O)/C=C/C(=O)O)cc1OC,-5%,-1%,-6%,-7%,-5%,9%
